This is a sample that favours compounds with a hit; in the whole collection about 9.8% have one here.
HTT ATP protect: protects HTT-Q103 PC12 cells, measured by ATP; hit rate 0.14% among 230,000; PC12 HTT-Q103 induced, cytoprotection, ATP luminescence, 40 h; Potency, µM (series often up to 56.4 µM), inactives show cytoprotection (ATP increase), most hits filed as activators; also: potency is read from the fitted curve at half-maximal effect; % of control where 0% means no effect; nearly all actives have a fitted effect of over 45% in size
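PC12 cells with ecdysone-inducible HTT exon 1 Q103-GFP, induced with 100 nM tebufenozide and co-treated with library compounds in a dose series (1536-well, 1500 cells/well). Cytoprotection read as ATP content by ATPlite luminescence.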
CBFb-RUNX1 inh: CBF-beta/RUNX1 interaction disruption | AID 1477 | AlphaScreen CBFb-His/RUNX1-biotin binding, biochemical | 230,000 tested, under 10 active | Q01196+Q13951 | Potency, µM (top dose mostly 59.8 µM), for inactives: top-dose activity, negative = inhibition, usual class: inhibitors; also: % of control where 0% means no effect
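Read-out: AlphaScreen. Format: His-CBF-beta with biotinylated RUNX1 (30 nM each) preincubated 20 min, compound 15 min, Ni-chelate plus streptavidin beads 90 min; room temperature throughout.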
JMJD2E inh: inhibitors of human JMJD2E histone demethylase; hit rate 1.6% among 230,000; AID 2147; JMJD2E catalytic domain, FDH-coupled NADH fluorescence (FDH is formaldehyde dehydrogenase); Potency, µM (series often up to 57.1 µM), without a hit: top-dose activity change, negative = inhibition, usual class: inhibitors; B2RXH2; active = well fitted inhibition curve with a large enough effect, not every such curve was filed as active; inconclusive = small, poorly fitted or top-dose-only effect, or another doubt; inactive = no such curve, though single readings can be large or run the other way;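 also: potency is read from the fitted curve at half-maximal effect; 0% = wells with enzyme and -100% = buffer wells without enzyme; nearly all actives have a fitted effect of over 50% in size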
Target sequence (B2RXH2 1-337 limits assumed): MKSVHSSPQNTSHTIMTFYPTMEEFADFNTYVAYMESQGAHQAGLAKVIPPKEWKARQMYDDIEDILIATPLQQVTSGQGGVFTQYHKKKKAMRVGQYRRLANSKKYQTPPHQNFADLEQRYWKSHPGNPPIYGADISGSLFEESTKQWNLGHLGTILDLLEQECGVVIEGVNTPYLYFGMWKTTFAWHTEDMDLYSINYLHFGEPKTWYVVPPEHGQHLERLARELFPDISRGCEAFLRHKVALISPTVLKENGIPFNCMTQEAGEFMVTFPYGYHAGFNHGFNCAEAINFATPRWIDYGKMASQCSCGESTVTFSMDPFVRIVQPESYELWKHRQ
HPGD block: blocks human HPGD enzyme activity; Potency, µM, without a hit: at the highest dose activity change, negative = inhibition, actives largely listed as inhibitors; P15428; purified HPGD, NADH fluorescence kinetic, PGE2 substrate; hit rate 4.3% among 150,000; active = well fitted inhibition curve with a large enough effect, not every such curve was filed as active; inconclusive = small, poorly fitted or top-dose-only effect, or another doubt; inactive = no such curve, though single readings can be large or run the other way; also: potency is read from the fitted curve at half-maximal effect; % is scaled to controls: 0 for no effect and ±100 for the full control effect
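20 nM HPGD preincubated 15 min at room temperature with compound in 50 mM Tris-HCl pH 8, 0.01% Tween 20. Started with 1 mM NAD+ and 30 uM prostaglandin E2; NADH fluorescence (360/450 nm) read 5 times over 30-s intervals, last minus first.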
ALDH1A1 inh: ALDH1A1 (human) enzyme inhibition; hit rate 7.3% among 220,000; Potency, µM (series often up to 75.3 µM), without a hit: top-dose activity, negative = inhibition, most hits filed as inhibitors; AID 1030; Purified ALDH1A1, NADH fluorescence, propionaldehyde substrate; active = well fitted inhibition curve with a large enough effect, not every such curve was filed as active; inconclusive = small, poorly fitted or top-dose-only effect, or another doubt; inactive = no such curve, though single readings can be large or run the other way;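 also: potency is read from the fitted curve at half-maximal effect; plate controls were no enzyme wells and a reference inhibitor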
Target sequence (P00352 whole entry, looked up): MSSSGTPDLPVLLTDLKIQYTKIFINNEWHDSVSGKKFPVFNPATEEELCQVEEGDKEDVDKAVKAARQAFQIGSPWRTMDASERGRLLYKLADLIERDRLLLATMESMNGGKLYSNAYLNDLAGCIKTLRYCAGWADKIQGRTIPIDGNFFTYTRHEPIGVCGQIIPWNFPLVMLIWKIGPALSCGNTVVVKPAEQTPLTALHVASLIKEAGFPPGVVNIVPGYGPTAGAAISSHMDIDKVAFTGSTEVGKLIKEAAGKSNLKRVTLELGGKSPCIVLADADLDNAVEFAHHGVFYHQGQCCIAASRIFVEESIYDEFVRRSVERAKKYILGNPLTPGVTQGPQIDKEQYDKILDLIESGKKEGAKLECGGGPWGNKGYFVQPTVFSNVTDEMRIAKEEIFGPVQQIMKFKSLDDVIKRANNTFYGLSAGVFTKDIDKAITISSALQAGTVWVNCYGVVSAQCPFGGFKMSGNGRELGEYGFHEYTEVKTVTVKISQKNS
HTT aggregate: mutant huntingtin aggregation inhibition; hit rate 1.1% among 220,000; PC12 HttQ103-GFP aggregates, Acumen cytometry, 40 h; Potency, µM (series often up to 46.1 µM), for inactives: at the top dose activity change, negative = inhibition, actives largely listed as inhibitors; also: potency is read from the fitted curve at half-maximal effect; % is scaled to controls: 0 for no effect and ±100 for the full control effect; nearly all actives have a fitted effect of over 60% in size
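Ecdysone-promoter PC12 model expressing HTT exon 1 Q103 fused to GFP, induced by tebufenozide at 100 nM final. Compounds titrated; aggregates sized 1–25 µm scored on a 488 nm laser cytometer.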
The depositor's hits bear a star; ? = inconclusive; / = not tested or not shown; ! = not active in a repeat; [ ] = another dose, or the depositor's remark. Unless noted, calls follow the shape of the dose curve; as a rule, active = well fitted curve in the direction sought with a large enough effect; inconclusive = small, poorly fitted or top-dose-only effect, or another doubt; inactive = no such curve, though single readings can be large; an effect the other way counts as inactive or inconclusive.

SMILES | HTT ATP protect | CBFb-RUNX1 inh | JMJD2E inh | HPGD block | ALDH1A1 inh | HTT aggregate
CC(C)(C)OC(=O)NC(CC(=O)OCc1ccccc1)C(=O)O (stereo not drawn) | 14.3%[10 µM] | 2.3% | 1.6% | / | / | 5.0%[9.22 µM]
Cc1ccc2nc(/C(C#N)=C/c3ccc(-c4cccc([N+](=O)[O-])c4)o3)[nH]c2c1 | -50.6%[10 µM] | 2.8% | -0.6% | 25.1µM* | ? | ?
COc1ccc(CSc2n[nH]c(C)n2)cc1[N+](=O)[O-] | 4.3%[10 µM] | 1.4% | -1.7% | -27.3% | 10µM* | 7.9%
O=C1CSC(=S)N1/N=C\c1ccc(Cl)c([N+](=O)[O-])c1 | 13.7%[10 µM] | / | / | -18.3% | -15.8%[13.5 µM] | /
O=C(Nc1ccc(S(=O)(=O)N2CCOCC2)cc1)c1ccc(CN2CCc3ccccc3C2)cc1 | -76.9% | 0.1% | -4.7% | -14.2% | 1.1% | ?
CS(=O)(=O)N1CCc2cc(-c3csc(NC(=O)Cc4cccs4)n3)ccc21 | -23.6%[10 µM] | -8.6% | -8.8% | -13.7% | 12.6µM* | -3.1%
COC(=O)N1C2(C=CC1(C)C(=O)NCc1ccc(N(C)C)cc1)CCCCC2 (stereo not drawn) | 22.9% | 2.8% | -6.7% | -2.0% | 25.1µM* | /
CCCCC1=C(C(=O)OCC)C(C(=O)OCC)Oc2ccccc21 (stereo not drawn) | ? | ? | / | -14.3% | 8.8% | /
CC(C)CCNCC(=O)NC(c1ccccc1)c1ccccc1 | -13.8% | -13.8% | ? | / | ? | 12.8%
O=C(NCC1CCCO1)c1ccc2c(=O)n(Cc3cccc(Br)c3)c(=S)[nH]c2c1 (stereo not drawn) | -44.2% | 3.8% | 0.8% | / | ? | 15.2%
COc1ccccc1C1C(C(=O)c2cc3ccccc3o2)=C(O)C(=O)N1CCN(C)C (stereo not drawn) | -1.7%[0.074 µM] | -1.3% | ? | -12.7% | 20µM* | ?
COc1ccc(-n2c3c(c(=O)[nH]c2=O)C(NS(=O)(=O)c2ccc(Cl)cc2)(C(F)(F)F)C(=O)N3)cc1 (stereo not drawn) | 8.7%[10 µM] | 11.7% | 3.7% | / | / | -17.2%[9.22 µM]
COc1ccccc1Nc1nc(-c2cccs2)cs1 | -25.4% | -19.9% | -16.9% | -28.8% | 3.98µM* | 12.8%[9.22 µM]
O=C(NCCCc1nc2ccccc2[nH]1)c1ccc(F)cc1 | 0.355µM* | 10.8% | 5.6% | / | 2.7% | ?
N#C/C(=C\c1c[nH]c2ccccc12)C(N)=O | 17.5%[10 µM] | 23.6% | -13.3% | / | / | -19.3%[9.22 µM]
Oc1sc(C=Nc2ccc(F)cc2)c2ccccc12 | -11.2%[10 µM] | 8.9% | ? | -6.8% | ? | -10.7%
Cc1ccccc1/C=C/c1cc[n+](C)cc1 | -22.3% | -17.1% | 25.1µM* | / | -14.4% | -28.9%
O=C(CC1SC(=Nc2ccccc2)N(Cc2ccccn2)C1=O)Nc1ccc(Br)cc1 (stereo not drawn) | 29.9%[10 µM] | -2.0% | 6.4% | ? | 7.08µM* | 10.4%
CCn1c2ccccc2c2nnc(SCC(=O)NCc3cccs3)nc21 | -23.0%[10 µM] | 6.9% | -2.9% | -14.8% | -1.9% | 11.6%
O=C(NCc1cccc(Cl)c1)c1ccc2c(c1)SC1=NS(=O)(=O)CCN12 | 11.4%[10 µM] | -1.0% | -10.5% | / | 1.2% | 15.8%
COc1ccc(S(=O)(=O)N(C)C)cc1NC(=O)COC(=O)c1nc2nccc(C)n2n1 | 35.3%[10 µM] | 1.1% | 12.1% | / | / | -13.0%[9.22 µM]
O=C(CSc1nnc2ccccn12)NNC(=O)c1ccc([N+](=O)[O-])cc1 | 0.8%[10 µM] | 7.2% | -4.6% | / | / | -7.2%[9.22 µM]
COCCN1C(=O)c2ccc(C(=O)Nc3nccs3)cc2C1=O | 9.9%[0.074 µM] | 5.3% | 2.6% | -9.5% | ? | -3.9%
Oc1ccc(NCc2ccccc2OCc2ccccc2F)cc1 | -78.0% | ? | 5.01µM* | -23.4% | 17.8µM* | -2.0%
COC(=O)CNC(=O)c1ccc(NS(=O)(=O)c2cc([N+](=O)[O-])ccc2Cl)cc1 | -4.5%[10 µM] | 5.2% | -9.1% | / | ? | 9.7%[9.22 µM]
SMILES | HTT ATP protect | CBFb-RUNX1 inh | JMJD2E inh | HPGD block | ALDH1A1 inh | HTT aggregate
O=C(N=c1ccn(-c2nc3ccccc3nc2NS(=O)(=O)c2ccc(Cl)cc2)cc1)c1ccccc1Cl | 1.5%[10 µM] | 5.4% | -4.9% | / | 0.631µM* | -4.1%[9.22 µM]
NC(=O)c1cc2ccc(O)cc2oc1=Nc1ccccc1 | -20.6% | 9.6% | ? | ? | ? | 7.08µM*
O=C(O)CCNC(=O)c1ccc(N=Nc2ccc(O)c(C(=O)O)c2)cc1 | 1.3% | / | / | / | / | -10.7%
O=S(=O)(c1ccccc1F)N1CCN(CC(O)c2ccccc2)CC1 (stereo not drawn) | -16.4% | 6.3% | 6.1% | / | -4.4% | -2.6%
COC(=O)Nc1ccc(S(=O)(=O)N2CCCC(C(=O)N3CCN(C)CC3)C2)cc1 (stereo not drawn) | 11.5%[10 µM] | 12.1% | 1.5% | / | / | -2.0%[9.22 µM]
Cc1ccc(COc2ccsc2C(=O)NN)cc1 | -18.6%[10 µM] | -3.2% | 8.1% | / | 6.31µM* | -2.4%
Nc1ccc2c(c1)C(=O)C(=O)c1ccccc1-2 | -98.7%[10 µM] | -3.2% | -0.5% | 2.24µM* | 2.24µM* | 0.794µM*
Cc1cccc(NS(=O)(=O)c2ccc(Br)s2)n1 | -57.3% | 8.9% | -20.9% | -12.3% | ? | 14.1%
Cc1ccc(N2C(=O)C3C4C=CC(CNC(=S)Nc5ccc(F)cc5)(O4)C3C2=O)cc1 (stereo not drawn) | 13.2%[10 µM] | -3.3% | 4.3% | 17.8µM* | 0.398µM* | 15.6%
O=c1c(Cl)c(Cl)cnn1Cc1nnc(-c2ccccc2Br)o1 | -198.6% | -3.4% | 1.2% | / | 3.55µM* | ?
O=S(=O)(Nc1nc2ccccc2nc1Cl)c1ccc(Br)cc1 | -6.3% | 2.7% | ? | / | ? | 10µM*
CCCCCCCCCCCCCCCCn1cc[n+](Cc2ccccc2)c1C | / | 25.6% | / | / | / | /
